# Screening data: PubChem, several laboratories
# The list is not random: actives were taken first. Their share in the collection is about 6.6%.
# BoNT A protease – BoNT A light chain protease inhibition. multiplex microsphere protease substrate cleavage, flow cytometry. inhibition, % at 10 µM. 360,000 tested, 0.17% active; in the data active = inhibition above about 30%; inconclusive = no clear call, values can overlap the other calls
# Bead autofluor – compound fluorescence in toxin protease inhibitor counterscreen. compound autofluorescence counterscreen, microsphere flow cytometry; stronger effect = higher value. fluorescence intensity (test concentration not listed). 360,000 tested, 3.1% active; in the data active = fluorescence intensity above about 16000; inconclusive = no clear call, values can overlap the other calls
# Mtb FBA inh – Mtb fructose-bisphosphate aldolase inhibition. P9WQA3. purified M. tuberculosis FBA, fluorescence read-out. inhibition, % at 1 µM. 360,000 tested, 2.3% active
# BoNT-F LC inh – inhibitors of Botulinum neurotoxin F light chain protease. Multiplex microsphere protease cleavage assay, flow cytometry. inhibition, % at 10 µM. 360,000 tested, 0.22% active. AID 588497; in the data active = inhibition above about 35%, passing the limit was not always enough; inconclusive = no clear call, values can overlap the other calls
# Anthrax LF prot – anthrax lethal factor protease inhibition. P15917. multiplex microsphere protease cleavage assay, LF. 360,000 tested, 0.12% active. inhibition, % at 10 µM; in the data active = inhibition above about 30%; inconclusive = no clear call, values can overlap the other calls
# Target sequence (P15917 whole entry, looked up): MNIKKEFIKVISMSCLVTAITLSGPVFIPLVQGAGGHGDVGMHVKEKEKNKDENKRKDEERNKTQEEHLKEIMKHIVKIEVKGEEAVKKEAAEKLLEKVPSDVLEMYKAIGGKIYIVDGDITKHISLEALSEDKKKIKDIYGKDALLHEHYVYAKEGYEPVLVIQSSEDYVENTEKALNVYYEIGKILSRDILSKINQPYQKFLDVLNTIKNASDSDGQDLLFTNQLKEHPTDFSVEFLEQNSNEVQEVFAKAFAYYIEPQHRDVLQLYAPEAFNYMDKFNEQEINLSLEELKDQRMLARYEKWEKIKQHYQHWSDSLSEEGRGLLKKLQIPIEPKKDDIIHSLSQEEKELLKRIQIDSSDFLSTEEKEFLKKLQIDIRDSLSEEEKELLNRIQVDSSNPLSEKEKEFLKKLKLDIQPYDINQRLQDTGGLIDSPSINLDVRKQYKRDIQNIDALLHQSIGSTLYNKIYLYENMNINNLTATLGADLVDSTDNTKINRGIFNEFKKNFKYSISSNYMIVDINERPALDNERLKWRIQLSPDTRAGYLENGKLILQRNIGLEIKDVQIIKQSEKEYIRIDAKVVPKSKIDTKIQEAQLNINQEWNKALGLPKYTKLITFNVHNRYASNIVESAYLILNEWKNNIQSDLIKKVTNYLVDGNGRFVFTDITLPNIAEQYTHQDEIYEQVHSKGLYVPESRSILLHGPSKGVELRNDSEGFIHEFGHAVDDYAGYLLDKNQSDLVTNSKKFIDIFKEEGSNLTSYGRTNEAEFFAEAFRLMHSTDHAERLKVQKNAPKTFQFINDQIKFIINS
# GDH-TPI counter-1 – GDH-TPI coupled enzyme inhibition counter-screen; 360,000 tested, 1.2% active; inhibition, % at 4.8 µM; AID 588335; GDH-TPI coupled enzyme counterscreen, NADH absorbance; in the data active = inhibition above about 30%
# Mtb FBA confirm – confirmation of M. tuberculosis fructose-bisphosphate aldolase inhibitors | AID 651616 | shares compounds with Mtb FBA inh | inhibition, % at 1 µM | purified M. tuberculosis FBA, fluorescence read-out | 5,600 tested, 78% active
# GDH-TPI counter-2 – inhibits GDH-TPI coupling enzymes, flagging Mtb FBA hits | shares compounds with Mtb FBA inh | inhibition, % at 1 µM | 5,600 tested, 81% active | AID 652141 | GDH-TPI coupled enzyme counterscreen, fluorescence; in the data active = inhibition above about 10%
# Hits are given with their value; 0 = inactive; ? = inconclusive; - = no result given; + = active, no number. Rule as the data show it, unless noted: active = inhibition above about 27%; inactive = the rest.
SMILES,BoNT A protease,Bead autofluor,Mtb FBA inh,BoNT-F LC inh,Anthrax LF prot,GDH-TPI counter-1,Mtb FBA confirm,GDH-TPI counter-2
Cc1ccc(Cn2c(=N)c(C(=O)NC3CCCCC3)cc3c(=O)n4ccccc4nc32)cc1,0,0,0,0,0,0,-,-
CCCCN(CC)CCNC(=O)c1cc2c(-c3ccccc3F)nn(C)c2s1,0,0,46,0,0,0,47,35
CCC(Oc1ccccc1)C(=O)Nc1ccc(-c2nnc(-c3ccco3)o2)cc1 (centres undefined),0,0,42.8,0,0,0,0,0
Cc1ncc(CO)c(/C=N/NC(=O)c2ccoc2C)c1O,0,0,33,0,?,0,0,0
COC(=O)C[C@H]1c2cc(C(F)(F)F)ccc2S(=O)(=O)N1C(C)(C)C,0,0,0,0,0,0,-,-
COc1cc2nc(N3CCN(C(=O)C4COc5ccccc5O4)CC3)nc(N)c2cc1OC (centres undefined),0,0,85,0,0,0,148,110
CCn1c(/C=C/c2ccccc2)nc2ccccc2c1=O,0,0,0,0,0,0,-,-
c1ccc2c(c1)c1cccc3ccc4cccc2c4c31,0,0,54.9,0,0,0,74.8,64.1
CCSc1nc2sc3c(c2c(=O)n1-c1ccccc1)CCN(C)C3,0,0,0,0,0,0,-,-
CCN(CC(=O)Nc1ccc(OC)cc1)C(=O)c1ccc(OCc2c(C)noc2C)cc1,0,?,0,0,?,0,-,-
Cc1ccn2c(NCc3ccccc3)c(-c3cccc(SC4CCCCC4)c3)nc2c1,0,0,28,0,0,0,39,30
CCCCNc1ncnc2sc3c(c12)CCN(CCC)C3,0,0,34.1,0,0,0,98.8,89.5
O=C(NCc1ccco1)c1ccc2nccnc2c1,0,0,0,0,0,0,-,-
CCCN(CCC)C(=O)c1cc2c(=O)n3cccc(C)c3nc2s1,0,0,30,0,0,0,137,98
Cc1ccccc1NC(=O)N(O)C1(C#N)CCCCC1,0,0,0,0,0,0,-,-
c1coc(-c2ccnc3ncnn23)c1,0,0,92.6,0,0,0,93.6,74.5
Cn1c(-c2ccc(Cl)cc2)ccc(C#N)c1=O,0,0,0,0,0,0,-,-
COc1ccc(OC)c(/C=N/NC(=O)Cc2nc3ccccc3[nH]2)c1,0,0,74,0,0,0,51,30
O=C(O)Cn1c(-c2ccccn2)nc2ccccc21,0,0,56,?,0,0,0,0
Cc1cc(=O)oc2cc(OCC(=O)OCC(=O)Nc3ccccc3F)ccc12,0,0,54.0,0,0,0,169.4,146.7
O=C(COC(=O)CNS(=O)(=O)c1ccc(Br)cc1Cl)NC1CCCC1,0,0,0,0,0,0,-,-
COCCCN1CN(S(=O)(=O)c2ccc(C)cc2C)c2nc3ccccc3nc21,0,0,28,0,0,32,71,69
COC(CNC(=O)c1ccc2c(c1)ncn2-c1cccc(F)c1)OC,0,0,0,0,0,0,-,-
CC(C)n1cc(C(=O)NC2CC(C)(C)Cc3c2cnn3-c2ccccc2)cn1 (centres undefined),0,0,0,0,0,0,-,-
CCn1cc(C(=O)NCc2cccnc2)c(=O)c2cc(F)c(N3CCN(C(=O)c4ccco4)CC3)cc21,0,0,48,0,0,0,53,45
SMILES,BoNT A protease,Bead autofluor,Mtb FBA inh,BoNT-F LC inh,Anthrax LF prot,GDH-TPI counter-1,Mtb FBA confirm,GDH-TPI counter-2
O=C(NCc1ccccc1)N(Cc1cc2cc3c(cc2[nH]c1=O)OCCO3)CC1CCCO1 (centres undefined),0,0,28.2,0,0,0,53.6,52.0
COCCNC(=O)CSc1nc2nn(-c3ccccc3)c(=O)c-2c2n1CCCCC2,0,0,0,0,0,0,-,-
Cc1c(C)c2ccc(OCC(=O)N3CCN(C(=O)C4COc5ccccc5O4)CC3)cc2oc1=O (centres undefined),0,0,66,0,0,0,29,17
COc1ccccc1-c1cc(C(=O)O)c2c(=O)n(C)c(=O)n(Cc3ccccc3)c2n1,0,0,38.2,0,0,0,0,0
COc1cc(C(=O)OCC(C)=O)cc(NC(=O)c2ccco2)c1OC,0,0,0,0,0,0,-,-
O=C(Cc1cccs1)Nc1ccc(-c2nnc(-c3ccco3)o2)cc1,0,0,49.3,0,0,0,82.9,67.0
Cc1ccc(/C=C/C(=O)Nc2cc(S(N)(=O)=O)ccc2O)cc1,0,0,0,0,0,0,-,-
O=C(OCC(=O)N1CCN(S(=O)(=O)c2ccc(Cl)cc2)CC1)c1cc(Br)ccc1O,0,?,0,0,0,0,-,-
CC(C)CN(CC(C)C)C(=O)c1cc2c(=O)n3ccccc3nc2s1,0,0,59,0,0,0,+,194
COCCn1c(=S)[nH]c2cc(C(=O)NCc3ccc(F)cc3)ccc2c1=O,0,0,0,0,0,0,-,-
Nc1cc(Cl)ccc1C(=O)OCC(=O)N1CCCCCC1,0,0,60,0,0,0,0,0
O=C(Nc1ccccc1)N1CC=C(c2ccc(F)cc2)CC1,0,0,0,0,0,0,-,-
O=S(=O)(NCc1ccccc1)c1ccc(-c2cnc(C3CC3)o2)cc1,0,0,27,0,0,0,+,158
CCOC(=O)N1CCN(C(=O)CN(C)S(=O)(=O)c2ccc(OCC)cc2)CC1,0,0,0,0,0,0,-,-
O=C(N/N=C/C(Cl)=C/c1ccccc1)c1ccccc1F,0,0,0,0,0,0,-,-
CC(=O)Nc1cccc(-c2nc3ccccc3s2)c1,0,0,0,0,0,0,-,-
CCCn1nnc(NC(=S)NC(=O)c2cccs2)n1,0,0,37,0,0,0,39,25
N#Cc1ccc(CNc2cnccn2)cc1,0,0,68.6,0,0,0,0,0
O=c1c(-c2ccccc2Cl)coc2c(CN3CCCCC3)c(O)ccc12,0,0,80,0,0,0,64,60
O=C(O)Cn1c(=O)c(-c2ccccc2)nc2ccccc21,0,0,56,0,0,0,119,88
CCOC(=O)C1CCCN(C(=S)Nc2cccc(Cl)c2)C1 (centres undefined),0,0,0,0,0,0,-,-
Cc1ccc(C)c(OC(=O)c2cncc(Br)c2)c1,0,0,0,0,0,0,-,-
